In PubChem BioAssay (NCATS):
Inconclusive results are not listed. Calls of active or inactive are those of the source. Calls follow the shape of the dose curve; as a rule, active = well fitted curve in the direction sought with a large enough effect; inconclusive = small, poorly fitted or top-dose-only effect, or another doubt; inactive = no such curve, though single readings can be large; an effect the other way counts as inactive or inconclusive.

Key:
[1] = target: Rap guanine nucleotide exchange factor 3 (Homo sapiens) (UniProt O95398); assay: Confirmatory qHTS for antagonist of cAMP-regulated guanine nucleotide exchange factor 3 (EPAC1) (AID 1645880); settings: EPAC1 Rap1B-BODIPY-GDP exchange, fluorescence; activity, negative = inhibition: at 115 µM (top of the series); also: nearly all actives have a fitted effect of over 55% in size; also: potency is read from the fitted curve at half-maximal effect
Rap guanine nucleotide exchange factor 3 (Homo sapiens), sequence (O95398 whole entry, looked up): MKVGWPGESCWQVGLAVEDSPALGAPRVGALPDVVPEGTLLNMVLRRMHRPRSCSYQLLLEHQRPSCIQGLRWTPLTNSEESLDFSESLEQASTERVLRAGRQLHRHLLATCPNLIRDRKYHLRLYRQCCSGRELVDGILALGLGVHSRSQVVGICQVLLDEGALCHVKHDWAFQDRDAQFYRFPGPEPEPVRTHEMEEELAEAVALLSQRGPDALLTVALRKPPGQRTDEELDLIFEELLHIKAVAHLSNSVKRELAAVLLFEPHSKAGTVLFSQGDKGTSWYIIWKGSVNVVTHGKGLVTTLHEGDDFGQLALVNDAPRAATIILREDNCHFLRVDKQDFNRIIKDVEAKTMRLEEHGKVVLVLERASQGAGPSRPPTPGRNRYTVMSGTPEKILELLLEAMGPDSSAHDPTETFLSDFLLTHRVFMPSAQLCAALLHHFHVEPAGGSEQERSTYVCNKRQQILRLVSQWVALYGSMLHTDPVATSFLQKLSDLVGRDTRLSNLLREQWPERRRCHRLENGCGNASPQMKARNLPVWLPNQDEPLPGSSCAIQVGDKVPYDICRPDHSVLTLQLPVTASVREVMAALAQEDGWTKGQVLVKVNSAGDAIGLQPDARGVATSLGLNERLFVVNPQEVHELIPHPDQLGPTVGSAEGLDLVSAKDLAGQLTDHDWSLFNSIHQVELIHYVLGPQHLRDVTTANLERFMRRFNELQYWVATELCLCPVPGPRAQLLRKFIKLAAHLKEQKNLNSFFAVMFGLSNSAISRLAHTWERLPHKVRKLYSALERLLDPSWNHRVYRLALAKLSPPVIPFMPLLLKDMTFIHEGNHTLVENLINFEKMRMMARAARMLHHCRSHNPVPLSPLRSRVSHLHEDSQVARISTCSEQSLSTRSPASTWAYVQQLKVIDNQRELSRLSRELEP
How it was run: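 Nucleotide exchange uses 100 nM EPAC1, 250 nM RAP1B-BODIPY-GDP and 50 uM GDP, with compounds in a concentration-titration series. After 5 min at room temperature, fluorescence (480 nm ex/540 nm em) is read every 5 min for 30 min. Data are normalized to control ATA and DMSO.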

[2] = target: Rap guanine nucleotide exchange factor 3 (Homo sapiens) (UniProt O95398); assay: Confirmatory qHTS for agonist of cAMP-regulated guanine nucleotide exchange factor 3 (EPAC1) (AID 1645881);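 also: EPAC1 catalysed release of BODIPY-GDP from Rap1B seen as fluorescence loss; nearly all actives have a fitted effect of over 75% in size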
[3] = target: Rap guanine nucleotide exchange factor 4 (Homo sapiens) (UniProt Q8WZA2); assay: Confirmatory qHTS for agonist of cAMP-regulated guanine nucleotide exchange factor 4 (EPAC2) (AID 1645884);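 also: nucleotide exchange releases bodipy-GDP from Rap1 and this lowers its fluorescence; nearly all actives have a fitted effect of over 65% in size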
Rap guanine nucleotide exchange factor 4 (Homo sapiens), sequence (Q8WZA2 whole entry, looked up): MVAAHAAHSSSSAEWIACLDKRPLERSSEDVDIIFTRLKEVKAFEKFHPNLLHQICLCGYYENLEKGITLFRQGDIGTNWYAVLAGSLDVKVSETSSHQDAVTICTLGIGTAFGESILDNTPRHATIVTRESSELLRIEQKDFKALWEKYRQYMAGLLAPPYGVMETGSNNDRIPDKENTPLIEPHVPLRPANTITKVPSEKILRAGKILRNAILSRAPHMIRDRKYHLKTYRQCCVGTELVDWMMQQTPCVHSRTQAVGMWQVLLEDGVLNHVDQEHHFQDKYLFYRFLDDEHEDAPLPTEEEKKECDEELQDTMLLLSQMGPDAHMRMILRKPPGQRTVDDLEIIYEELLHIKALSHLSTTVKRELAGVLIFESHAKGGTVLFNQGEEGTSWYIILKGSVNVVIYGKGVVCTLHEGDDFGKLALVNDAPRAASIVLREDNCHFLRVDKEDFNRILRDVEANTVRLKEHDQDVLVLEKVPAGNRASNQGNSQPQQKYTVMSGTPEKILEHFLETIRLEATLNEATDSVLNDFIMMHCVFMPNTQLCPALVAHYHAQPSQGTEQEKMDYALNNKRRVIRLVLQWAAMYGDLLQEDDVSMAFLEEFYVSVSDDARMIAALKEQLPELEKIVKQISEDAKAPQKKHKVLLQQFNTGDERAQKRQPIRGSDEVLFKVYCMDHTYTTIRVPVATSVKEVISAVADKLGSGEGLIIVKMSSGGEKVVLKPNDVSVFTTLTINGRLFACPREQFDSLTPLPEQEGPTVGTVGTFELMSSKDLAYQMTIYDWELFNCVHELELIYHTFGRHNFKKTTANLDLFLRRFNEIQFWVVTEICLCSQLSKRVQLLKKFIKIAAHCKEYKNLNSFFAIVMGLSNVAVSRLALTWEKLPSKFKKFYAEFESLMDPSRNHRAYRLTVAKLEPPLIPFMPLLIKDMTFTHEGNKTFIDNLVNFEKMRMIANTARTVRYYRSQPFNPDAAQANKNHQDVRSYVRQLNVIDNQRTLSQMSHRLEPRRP

[4] = target: Rap guanine nucleotide exchange factor 3 (Homo sapiens) (UniProt O95398); assay: Counterscreen qHTS for antagonist of cAMP-regulated guanine nucleotide exchange factor 3 (EPAC1) (AID 1645888);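 also: fluorescence loss as bound BODIPY-GDP is released from Rap1B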
How it was run: (§1)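 Rap1B-BODIPY-GDP 250 nM + GDP 50 uM; cpds 7-pt, final 9.74 nM–152 uM (activator mode) or from 7.32 nM upwards (inhibitor mode); RT; FI 480/540 nm at 5 and 30 min, then ± cAMP, reread.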

[5] = target: Rap guanine nucleotide exchange factor 3 (Homo sapiens) (UniProt O95398); assay: Counterscreen qHTS for agonist of cAMP-regulated guanine nucleotide exchange factor 3 (EPAC1) (AID 1645889); also: nearly all actives have a fitted effect of over 40% in size
How it was run: as §1

Measured: Potency

Nc1nc(C(c2ccccc2)c2ccccc2)cs1
inactive: all assays above

COc1cc(CN2C(=O)C(C)ON=C2c2cccs2)cc(OC)c1 (stereo not drawn)
not listed: [5]
inactive: all other assays above

O=C(c1ccco1)N1CCn2cccc2C1c1ccccc1 (stereo not drawn)
not listed: [5]
inactive: all other assays above

COc1ccccc1C(=O)C1CCCN(C(=O)c2ccc3c(c2)OCCO3)C1 (stereo not drawn)
inactive: all assays above

COc1ccccc1OCCOc1ccc(/C=C2\C(=N)N3N=C(S(C)(=O)=O)SC3=NC2=O)cc1
active: [1] 67.5 µM
inactive: all other assays above

O=C(c1ccccc1)c1cccc(C(=O)c2ccccc2)c1
inactive: all assays above

CNc1ccc(-c2nc(-c3ccco3)no2)cc1[N+](=O)[O-]
inactive: all assays above
